For seven compounds, outcome and AC50 results are on record in PubChem BioAssay (EPA / NIEHS).

Assay [1] in a line: ATG_CRE_CIS: Attagene CIS-FACTORIAL HepG2 Assay for human cAMP Responsive Element (CRE) binding protein 3 (AID 2282926). To be noted: HepG2 CRE cis-reporter, Attagene multiplexed mRNA; actives raise or lower the signal. In a few lines: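 Readout: fluorescently labelled reporter transcripts resolved by capillary electrophoresis after RT-PCR, taken 24 h post-dosing in transfected HepG2. Endogenous transcription factor activity drives each cis-element reporter; gain or loss of signal fitted relative to DMSO control.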

The target of assay [2] is CCAAT/enhancer-binding protein beta (Homo sapiens) (UniProt P17676). Briefly: ATG_C_EBP_CIS: Attagene CIS-FACTORIAL HepG2 Assay for human CCAAT/Enhancer Binding Protein (C/EBP) beta (AID 2282927). To be noted: HepG2 Attagene cis-factorial transcription factor reporter; actives raise or lower the signal. In a few lines:
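Following a 24 h incubation with test chemical, transfected HepG2 cells yielded RNA whose reporter transcripts were quantified by RT-PCR and fluorescent capillary electrophoresis, with DMSO serving as baseline for bidirectional fitting.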

Assay [3] in a line: ATG_CMV_CIS: Attagene CIS-FACTORIAL HepG2 Assay for human CMV (Internal Marker) (AID 2282928).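 Note: endpoint acts as a background internal control marker rather than a target.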 To be noted: HepG2 CMV promoter reporter, transcription factor profiling; actives raise or lower the signal. In short, it runs like this: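 Reporter transcripts from transfected HepG2 cells are isolated after 24 h of chemical dosing, reverse-transcribed and amplified. Fragments labeled with 6-FAM are cut with HpaI and quantified by capillary electrophoresis; DMSO defines baseline.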

Assay [4] in a line: ATG_DR4_LXR_CIS: Attagene CIS-FACTORIAL HepG2 Assay for human Liver X Receptor (LXR), DR4 submotif (AID 2282929). To be noted: HepG2 Attagene DR4 cis-reporter, mRNA transcription; actives raise or lower the signal. In short, it runs like this: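 HepG2 cells transiently transfected with cis-promoter-driven multiplexed reporter units (DR4 element) were dosed for 24 h. Reporter mRNA was quantified by RT-PCR, fluorescent primer extension, HpaI digestion and capillary electrophoresis; bidirectional fitting versus DMSO baseline.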

Assay [5] deals with Aryl hydrocarbon receptor (Homo sapiens) (UniProt P35869). Briefly: ATG_Ahr_CIS: Attagene CIS-FACTORIAL HepG2 Assay for human Aryl Hydrocarbon Receptor (Ahr) (AID 2282930). To be noted: HepG2 AhR cis-factorial reporter transcription; actives raise or lower the signal. In a few lines: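 Values derive from bidirectional fitting against DMSO negative control. Underlying signal: cis-element reporter mRNA in transiently transfected HepG2, harvested 24 h post-dose and measured by RT-PCR plus capillary electrophoresis.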

The nature of assay [6]: ATG_AP_1_CIS: Attagene CIS-FACTORIAL HepG2 Assay for human Activator Protein 1 (AP-1) (AID 2282931). To be noted: HepG2 Attagene cis-factorial AP-1 reporter mRNA; actives raise or lower the signal. In a few lines:
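HepG2 cells transiently transfected with cis-element-driven multiplex reporter units; 24 h compound exposure. Reporter mRNA quantified by RT-PCR, FAM-labelled fragments resolved by capillary electrophoresis; bidirectional fit versus DMSO baseline.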

Assay [7] can be described thus: ATG_AP_2_CIS: Attagene CIS-FACTORIAL HepG2 Assay for human Activator Protein 2 (AP-2) (AID 2282932). To be noted: HepG2 AP-2 cis-reporter, Attagene transcription factor profiling; actives raise or lower the signal. In a few lines:
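Assay in transfected HepG2 with promoter-regulated reporters, 24 h incubation after dosing. Signal is reporter mRNA fluorescence (RT-PCR, capillary electrophoresis), analysed for both increases and decreases relative to DMSO controls.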

Assay [8] in a line: ATG_BRE_CIS: Attagene CIS-FACTORIAL HepG2 Assay for human Bone Morphogenetic Protein (BMP) Response Element (BRE) (AID 2282933). To be noted: HepG2 BMP response element reporter, Attagene transcription factor profiling; actives raise or lower the signal. In short, it runs like this:
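Endogenous transcription factor activity at a BMP response element was monitored in transfected HepG2 cells 24 h after dosing. Fluorescent RT-PCR products were resolved by capillary electrophoresis, and activity was fitted in both directions versus DMSO.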

Assay [9] has as its target Retinoic acid receptor alpha (Homo sapiens) (UniProt P10276). Kind of assay: ATG_DR5_RAR_CIS: Attagene CIS-FACTORIAL HepG2 Assay for human Retinoic Acid Receptor Alpha (RARE), DR5 submotif (AID 2282934).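 For AC50: reporter responds to endogenous RAR alpha beta and gamma in HepG2 not RARA alone.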 To be noted: HepG2 Attagene cis-factorial RARE DR5 reporter, mRNA; actives raise or lower the signal. In short, it runs like this: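 Endpoint fitted in both directions relative to DMSO as negative control. It reflects DR5 cis-element reporter mRNA induction in transiently transfected HepG2 cells, measured 24 h after dosing through RT-PCR and fluorescent capillary electrophoresis.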

Assay [10] in a line: ATG_E_Box_CIS: Attagene CIS-FACTORIAL HepG2 Assay for human Enhancer Box (E-box) (AID 2282936). To be noted: HepG2 E-box cis-reporter transcription, actives raise or lower the signal. In short, it runs like this: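 Measured 24 h post-dosing in HepG2 cells transfected with multiple cis-regulated reporter units, signal being reporter mRNA induction detected by fluorescent RT-PCR with capillary electrophoresis; gain or loss fitted against DMSO.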

Assay [11] can be described thus: ATG_M_61_CIS: Attagene CIS-FACTORIAL HepG2 Assay for M61 Transcription Factor (Internal Marker) (AID 2282937). To be noted: HepG2 Attagene CIS-FACTORIAL M61 internal marker reporter; actives raise or lower the signal. In a few lines: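 HepG2 cells transiently transfected with cis-element-driven multiple reporter transcription units, dosed for 24 h. Reporter mRNA measured by RT-PCR, 6-FAM primer-extension labelling, HpaI digestion and capillary electrophoresis; bidirectional fit versus DMSO baseline.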

Assay [12] in a line: ATG_EGR_CIS: Attagene CIS-FACTORIAL HepG2 Assay for human Early Growth Response 1 (EGR1) (AID 2282938). To be noted: HepG2 Attagene CIS-FACTORIAL EGR reporter mRNA; actives raise or lower the signal. In short, it runs like this:
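HepG2 cells transiently transfected with cis-promoter-driven multiplexed reporter transcription units; reporter mRNA measured 24 h after compound dosing by RT-PCR, 6-FAM primer extension, HpaI digestion and capillary electrophoresis. Bidirectional fit versus DMSO baseline.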

Assay [13] in a line: ATG_M_19_CIS: Attagene CIS-FACTORIAL HepG2 Assay for M19 Transcription Factor (Internal Marker) (AID 2282939). To be noted: HepG2 Attagene CIS-FACTORIAL M19 internal marker reporter; actives raise or lower the signal. In short, it runs like this: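 Background-control endpoint from a multiplexed HepG2 reporter panel. Cells carrying cis-regulated reporter constructs are treated 24 h, then reporter transcripts are amplified, fluorescently labelled and sized by capillary electrophoresis. DMSO defines baseline.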

The nature of assay [14]: ATG_Ets_CIS: Attagene CIS-FACTORIAL HepG2 Assay for human Erythroblast Transformation Specific (ETS) (AID 2282941). To be noted: HepG2 ETS cis-reporter transcription, actives raise or lower the signal. In short, it runs like this: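 Bidirectional fit versus DMSO of reporter mRNA signal, detected by RT-PCR and capillary electrophoresis in HepG2 cells transiently transfected with cis-element reporters and dosed 24 h.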

Assay [15] addresses Hepatocyte nuclear factor 3-beta (Homo sapiens) (UniProt Q9Y261). Kind of assay: ATG_FoxA2_CIS: Attagene CIS-FACTORIAL HepG2 Assay for human Forkhead box A2 (FOXA2) (AID 2282942). To be noted: HepG2 cis-reporter transcription factor activity, 24 h; actives raise or lower the signal. In a few lines: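 HepG2 cells transiently transfected with multiple cis-regulated reporter transcription units, dosed for 24 h. Reporter mRNA measured by RT-PCR, 6-FAM labelling, HpaI digestion and capillary electrophoresis; bidirectional fitting against DMSO baseline.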

A short description of assay [16]: ATG_FoxO_CIS: Attagene CIS-FACTORIAL HepG2 Assay for human Forkhead box O (FoxO) (AID 2282943). To be noted: HepG2 Attagene cis-reporter, FoxO element, mRNA; actives raise or lower the signal. In short, it runs like this:
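Values reflect reporter mRNA induction or loss in HepG2 cells 24 h post-dosing, fitted bidirectionally with DMSO as negative control and baseline. Detection used RT-PCR and fluorescence capillary electrophoresis.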

A short description of assay [17]: ATG_GATA_CIS: Attagene CIS-FACTORIAL HepG2 Assay for human GATA Binding Protein (AID 2282944). To be noted: HepG2 GATA cis-element reporter, Attagene multiplex mRNA; actives raise or lower the signal. In short, it runs like this: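 Endogenous transcription factor activity was captured through cis-promoter-driven reporters in transfected HepG2 cells. After 24 h exposure, reporter transcripts were quantified by RT-PCR with fluorescent capillary electrophoresis, and responses fitted both directions against DMSO.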

Assay [18] has as its target Transcription factor E2F1 (Homo sapiens) (UniProt Q01094). Kind of assay: ATG_E2F_CIS: Attagene CIS-FACTORIAL HepG2 Assay for human E2F Transcription Factor 1 (AID 2282935). To be noted: HepG2 Attagene cis-reporter, E2F reporter RNA transcripts; actives raise or lower the signal. In short, it runs like this:
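In this cis-factorial format, endogenous factor activity drives transfected reporters in HepG2; transcripts collected at 24 h are quantified by fluorescence after RT-PCR and capillary separation.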

Assay [19] is described as follows: ATG_GLI_CIS: Attagene CIS-FACTORIAL HepG2 Assay for human Zinc Finger Protein GLI1 (AID 2282945). To be noted: HepG2, Attagene cis-factorial reporter mRNA, GLI element; actives raise or lower the signal. In a few lines: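 HepG2 cells transiently transfected with cis-promoter multiplexed reporter units report endogenous transcription factor activity. After 24 h chemical exposure, reporter mRNA was quantified by RT-PCR, 6-FAM labelling, HpaI digestion and capillary electrophoresis, with bidirectional fitting against DMSO.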

The nature of assay [20]: ATG_ERE_CIS: Attagene CIS-FACTORIAL HepG2 Assay for Estrogen Response Element (ERE) (AID 2282940). To be noted: HepG2 ERE cis-reporter, Attagene RNA transcript; actives raise or lower the signal. In short, it runs like this:
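Cells used were human hepatoma HepG2, transfected with multiple reporter transcription units under cis-regulatory promoters. Reporter mRNA, read 24 h post-dosing via fluorescent RT-PCR products on capillary electrophoresis, was fitted bidirectionally relative to DMSO.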

“And” between values parts separate entries of the source, which are not always exact repeats. Equal values may be shown once. Some structures have more than one record in an assay (separate samples or runs), and their calls can disagree. The source made the active and inactive calls. Rule for the calls: active = hit-call score of the fitted dose curve at least 0.9, where 1 is the maximum; inactive = score below 0.9.

Sequence of Retinoic acid receptor alpha (Homo sapiens) (P10276 whole entry, looked up): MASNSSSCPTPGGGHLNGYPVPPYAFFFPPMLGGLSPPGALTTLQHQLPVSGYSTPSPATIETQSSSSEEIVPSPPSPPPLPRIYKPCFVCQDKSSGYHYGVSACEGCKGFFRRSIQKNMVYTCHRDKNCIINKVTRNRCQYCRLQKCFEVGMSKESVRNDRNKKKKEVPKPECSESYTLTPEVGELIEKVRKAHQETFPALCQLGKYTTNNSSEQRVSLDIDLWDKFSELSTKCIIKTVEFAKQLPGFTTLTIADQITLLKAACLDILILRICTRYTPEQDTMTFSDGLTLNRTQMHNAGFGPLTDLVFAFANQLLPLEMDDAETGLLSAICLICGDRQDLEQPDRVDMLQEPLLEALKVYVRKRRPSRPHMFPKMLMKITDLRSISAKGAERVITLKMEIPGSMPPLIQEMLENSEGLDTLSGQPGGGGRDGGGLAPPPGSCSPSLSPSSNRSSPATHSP
Sequence of CCAAT/enhancer-binding protein beta (Homo sapiens) (P17676 whole entry, looked up): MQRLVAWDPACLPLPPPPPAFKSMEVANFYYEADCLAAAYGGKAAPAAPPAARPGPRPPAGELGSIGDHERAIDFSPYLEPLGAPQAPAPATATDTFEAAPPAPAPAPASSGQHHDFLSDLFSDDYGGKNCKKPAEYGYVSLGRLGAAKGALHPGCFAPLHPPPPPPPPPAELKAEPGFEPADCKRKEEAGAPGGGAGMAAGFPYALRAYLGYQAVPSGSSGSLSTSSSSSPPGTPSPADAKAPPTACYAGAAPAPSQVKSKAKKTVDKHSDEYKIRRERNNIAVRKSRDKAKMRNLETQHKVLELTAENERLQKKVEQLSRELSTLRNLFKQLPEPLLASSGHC
Sequence of Hepatocyte nuclear factor 3-beta (Homo sapiens) (Q9Y261 whole entry, looked up): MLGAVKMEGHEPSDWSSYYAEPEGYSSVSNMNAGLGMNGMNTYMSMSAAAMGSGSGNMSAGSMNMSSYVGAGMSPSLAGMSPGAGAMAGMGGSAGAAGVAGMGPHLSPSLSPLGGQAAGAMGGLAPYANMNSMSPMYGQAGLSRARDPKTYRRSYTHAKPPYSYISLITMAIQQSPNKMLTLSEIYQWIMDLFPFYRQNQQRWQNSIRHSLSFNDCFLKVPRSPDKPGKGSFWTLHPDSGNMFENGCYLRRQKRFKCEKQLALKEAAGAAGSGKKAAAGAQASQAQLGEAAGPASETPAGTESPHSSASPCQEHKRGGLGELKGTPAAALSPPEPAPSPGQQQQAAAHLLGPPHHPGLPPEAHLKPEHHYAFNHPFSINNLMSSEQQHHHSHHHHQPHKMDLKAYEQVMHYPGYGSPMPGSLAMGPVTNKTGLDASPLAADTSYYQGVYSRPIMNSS
Sequence of Transcription factor E2F1 (Homo sapiens) (Q01094 whole entry, looked up): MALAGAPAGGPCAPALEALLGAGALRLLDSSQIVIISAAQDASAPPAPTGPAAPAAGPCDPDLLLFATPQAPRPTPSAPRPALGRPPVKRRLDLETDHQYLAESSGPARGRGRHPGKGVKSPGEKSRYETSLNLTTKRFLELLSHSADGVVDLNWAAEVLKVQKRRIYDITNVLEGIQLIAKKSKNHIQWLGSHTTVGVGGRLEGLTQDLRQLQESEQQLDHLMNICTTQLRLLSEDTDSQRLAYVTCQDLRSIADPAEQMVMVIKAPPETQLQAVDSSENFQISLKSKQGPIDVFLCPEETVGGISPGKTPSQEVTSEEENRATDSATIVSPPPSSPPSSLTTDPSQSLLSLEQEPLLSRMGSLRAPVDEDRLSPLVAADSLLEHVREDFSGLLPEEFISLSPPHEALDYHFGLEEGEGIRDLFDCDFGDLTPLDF
Sequence of Aryl hydrocarbon receptor (Homo sapiens) (P35869 whole entry, looked up): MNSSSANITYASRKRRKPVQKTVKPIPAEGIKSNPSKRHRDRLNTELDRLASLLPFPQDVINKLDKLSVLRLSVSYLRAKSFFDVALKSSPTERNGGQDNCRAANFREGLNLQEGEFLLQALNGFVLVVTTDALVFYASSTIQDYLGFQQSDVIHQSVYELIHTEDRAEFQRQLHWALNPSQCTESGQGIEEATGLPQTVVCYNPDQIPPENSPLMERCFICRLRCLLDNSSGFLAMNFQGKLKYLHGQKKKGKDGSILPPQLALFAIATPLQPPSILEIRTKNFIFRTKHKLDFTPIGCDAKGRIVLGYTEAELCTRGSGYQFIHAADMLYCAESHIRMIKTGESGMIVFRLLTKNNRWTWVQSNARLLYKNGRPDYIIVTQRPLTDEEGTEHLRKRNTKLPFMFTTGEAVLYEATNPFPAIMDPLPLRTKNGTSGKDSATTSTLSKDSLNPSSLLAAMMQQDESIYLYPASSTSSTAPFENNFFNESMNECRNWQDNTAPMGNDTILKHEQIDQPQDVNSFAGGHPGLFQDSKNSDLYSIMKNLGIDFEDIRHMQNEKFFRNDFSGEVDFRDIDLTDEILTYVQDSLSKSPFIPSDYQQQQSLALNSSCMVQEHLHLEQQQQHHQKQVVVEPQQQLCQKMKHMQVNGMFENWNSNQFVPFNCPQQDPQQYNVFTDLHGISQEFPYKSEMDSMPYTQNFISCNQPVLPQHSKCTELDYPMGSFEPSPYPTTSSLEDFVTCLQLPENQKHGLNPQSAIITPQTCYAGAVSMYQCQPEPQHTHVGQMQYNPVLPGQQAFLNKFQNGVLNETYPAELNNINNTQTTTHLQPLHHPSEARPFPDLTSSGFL

As to `CS(=O)(=O)NC(=O)c1cc(Oc2ccc(C(F)(F)F)cc2Cl)ccc1[N+](=O)[O-]`, the result in [1], in [2], in [3], in assay [4], in assay [5] and in assay [6] was inactive. The compound was classed as inactive in assay [7], in assay [8], in [9], in [10], in [11] and in assay [12]. Further, the outcome in assay [13], in [14], in assay [15], in assay [16] and in assay [17] was inactive.

Take `Clc1ccc(Cl)c(Cl)c1`: the outcome in assay [1], in assay [2], in assay [3], in assay [4], in assay [6] and in assay [8] was inactive. Also, the outcome in [9], in assay [10], in assay [11], in [12], in assay [14] and in assay [15] was inactive. The call in assay [16] and in assay [17] was inactive. In assay [5], the AC50 is 77.8 µM (active).

In the case of `CCNS(=O)(=O)C(F)(F)C(F)(F)C(F)(F)C(F)(F)C(F)(F)C(F)(F)C(F)(F)C(F)(F)F`, the AC50 was 45.3 µM (active) and 16.1 µM (active) and 15.7 µM (active) in [1]; 29.9 µM (active) and 75.2 µM (active) in [6]; 33.4 µM (active) and 63.6 µM (active) and 35.3 µM (active) in assay [8]; 96.5 µM (active) in assay [9]; 96.5 µM (active) in [12]; 138 µM (active) in [17]. In addition, the result in [2], in assay [3], in [4], in [5], in [6] and in assay [9] was inactive. For the same compound, the result in assay [18], in assay [10], in assay [11], in [12], in [13] and in [14] was inactive. In addition, the call in [15], in assay [16] and in assay [17] was inactive.

As for `OCCCl`, the result in assay [1], in assay [2], in assay [3], in [4], in assay [5] and in assay [6] was inactive. Moreover, the compound was called inactive in assay [7], in [8], in assay [9], in assay [18], in [10] and in assay [11]. For the same compound, the outcome in [12], in assay [13], in assay [14], in assay [15], in [16] and in [17] was inactive. For the same compound, in assay [19], the call was inactive.

For the compound `C[N+](C)(C)CC1CO1` (centres undefined), the compound was classed as inactive in assay [1], in assay [2], in assay [3], in [4], in [5] and in assay [6]. The compound was classed as inactive in [8], in assay [9], in assay [18], in assay [10], in assay [11] and in [12]. Further, the outcome in [20], in assay [14], in assay [15], in assay [16], in assay [17] and in assay [19] was inactive.

For the compound `CCCCOC(=O)c1ccccc1C(=O)OCc1ccccc1`, the result in [1], in [2], in [3], in [4], in [5] and in [6] was inactive. In addition, the call in [8], in [9], in [10], in [11], in assay [12] and in assay [13] was inactive. The result in [14], in [15], in assay [16] and in assay [17] was inactive.

Turning to `CCCCCCCCOC(=O)c1ccc(C(=O)OCCCCCCCC)c(C(=O)OCCCCCCCC)c1`, the call in assay [1], in assay [2], in assay [3], in assay [4], in [5] and in assay [6] was inactive. In addition, the compound was called inactive in assay [7], in assay [8], in assay [9], in [18], in assay [10] and in assay [11]. For the same compound, the compound was called inactive in [12], in [13], in [14], in [15], in assay [16] and in [17].

In general, AC50 refers to the midpoint of the concentration-response curve, whichever way the signal moves.
